Statin myotox sup: protects C2C12 myotubes from simvastatin toxicity. hit rate 0.78% among 330,000. ATP luminescence, 48 h; scaled: DMSO 0, geranylgeraniol control 100. rescue of ATP level, % at 7.49 µM;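 active = mean ATP rescue above about 67%, or every replicate alone reaching that limit, limit read from the data, passing the limit was not always enough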;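 also: myotubes were challenged with 10 µM simvastatin during compound exposure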
PGC1a acetyl inh: modulators of PGC1a acetylation | U2OS PGC1a acetylation, AlphaScreen anti-acetyl-lysine; with virally co-expressed GCN5 acetyltransferase | inhibition, % at 15.6 µM | hit rate 0.17% among 350,000 | AID 651687;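 active = every replicate shows inhibition of at least 40%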;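 also: 0% = neutral control wells and 100% = positive control wells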
miR122 inh: miR-122 inhibition in Huh7 cells; activation (reporter increase), % at 12.5 µM; AID 602342; Huh7 miR-122 Renilla luciferase sensor, 48 h; neutral wells = 0, positive control = 100; hit rate 0.3% among 340,000;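 active = mean replicate activation score at least 90 and every replicate individually at or above 90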;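 also: higher luciferase means less miR-122 activity so hits act as miR-122 inhibitors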
PvdQ inh: P. aeruginosa PvdQ acylase inhibition. inhibition, % at 10 µM. hit rate 0.063% among 340,000. purified PvdQ acylase, fluorescence plate reader; in the data active = inhibition above about 30%, passing the limit was not always enough;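 also: 0% = vehicle neutral wells and 100% = reference inhibitor wells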
DENV2 CPE: DENV2-induced cell death inhibition. DENV2-infected cells, cytopathic effect rescue, plate reader. CPE inhibition, % at 9.99 µM. hit rate 1.7% among 350,000; in the data active = CPE inhibition above about 20%, passing the limit was not always enough; tested in BHK-21 cells;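 also: 0% = median of neutral control wells and 100% = median of positive control wells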
* hit, by the source's call; [ ] = another dose, or the depositor's remark. Shown are actives, neighbours in structure and some others; about 2.2% of the full set was active somewhere.

Screening COc1ccc(NC(=O)Nc2ccc3c(c2)C(=O)N([C@H](C)CO)C[C@@H](C)[C@H](CN(C)Cc2ccc4c(c2)OCO4)OCCCC[C@@H](C)O3)cc1 returned PGC1a acetyl inh -3.4, miR122 inh -5.2[16.7 µM] and DENV2 CPE 23.6*.
For CCCNC(=O)N1CCC2(CC1)CN(C(=O)CCC)[C@@H](CO)c1[nH]c3cc(OC)ccc3c12 the results were PGC1a acetyl inh 5.3 and DENV2 CPE 11.7.
C[C@@H]1CN([C@@H](C)CO)C(=O)c2cc(N(C)C)ccc2O[C@H]1CN(C)C(=O)Nc1ccc2c(c1)OCO2 was read as Statin myotox sup -1.9, PGC1a acetyl inh 10.9, miR122 inh -2.4[16.7 µM] and DENV2 CPE 40.4*.
C=CCSc1nc(C)c2cc(C)cc(C)c2n1 was read as Statin myotox sup 132.6*, PGC1a acetyl inh -5.3, miR122 inh -3.6 and PvdQ inh -11.0.
COc1ccc2c3c(n(C)c2c1)[C@@H](CO)N(C(=O)C1CC1)CC31CCN(C(=O)C2CCOCC2)CC1 was read as DENV2 CPE 7.4.
O=S(=O)(NC1CCN(Cc2ccc(OCCO)cc2)CC1)c1cccc2cccnc12 was read as PGC1a acetyl inh -2.1 and DENV2 CPE 8.4.
Screening Cc1noc(C)c1S(=O)(=O)N(C)C[C@@H]1Oc2ccc(NC(=O)NC3CCCCC3)cc2CC(=O)N([C@@H](C)CO)C[C@@H]1C returned Statin myotox sup 13.0, PGC1a acetyl inh 11.3, miR122 inh 6.6[16.7 µM] and DENV2 CPE 0.2.
`CC(C)=CCC/C(C)=C/CC/C(C)=N/O` gave Statin myotox sup -3.3, PGC1a acetyl inh -6.0, miR122 inh -13.3 and PvdQ inh -21.6.
For COc1ccc(S(=O)(=O)Nc2ccc3c(c2)C(=O)N([C@@H](C)CO)C[C@H](C)[C@@H](CN(C)C(=O)Nc2ccc(F)cc2)O3)cc1 the results were Statin myotox sup -25.0, PGC1a acetyl inh 0.1, miR122 inh 4.3[16.7 µM] and DENV2 CPE -3.9.
For C=CC(C)(O)CCC=C(C)C (centres undefined) the results were Statin myotox sup -1.2, PGC1a acetyl inh -10.1, miR122 inh -6.8, PvdQ inh 9.8 and DENV2 CPE 101.1*.
`O=C(O)COn1c(-c2ccccc2)nc2ccc([N+](=O)[O-])cc21` gave Statin myotox sup 104.8*, PGC1a acetyl inh -0.9, miR122 inh 0.1, PvdQ inh 7.9 and DENV2 CPE -7.9.
c1ccc(-c2cn(C[C@H]3CC[C@@H]([C@@H]4CC[C@H](Cn5cc(-c6ccccc6)nn5)O4)O3)nn2)cc1 was read as Statin myotox sup -4.5, PGC1a acetyl inh -12.0, miR122 inh -0.3, PvdQ inh -23.9 and DENV2 CPE 33.9*.
COc1cc2c(c(OC)c1OC)[C@@]1(c3ccccc3)CCCCC[C@H]1[C@@H]2NC(=O)C(F)(F)F was read as DENV2 CPE -2.2.
O=C(CCN1CCc2ccccc21)c1ccc2c(c1)OCCO2 was read as Statin myotox sup 115.1*, PGC1a acetyl inh -0.7, miR122 inh -5.6 and PvdQ inh -5.5.
For CC(=O)c1ccc(OCC(O)CN2CCN(CC(O)COc3ccc(C(C)=O)cc3)CC2)cc1 (centres undefined) the results were Statin myotox sup 109.2*, PGC1a acetyl inh -4.5, miR122 inh -5.2 and PvdQ inh -10.2.
Screening Clc1ccc(N=c2ssnc2Cl)nc1 returned PGC1a acetyl inh 12.1, miR122 inh 2.3, PvdQ inh -10.9 and DENV2 CPE 1.1.
`COC(=O)c1c(NC(=O)C(Cl)Cl)sc2c1C(C(=O)OC)CC2` (centres undefined) gave PvdQ inh 5.5 and DENV2 CPE 122.4*.
CC(C)NC(=O)Nc1ccc2c(c1)C(=O)N([C@@H](C)CO)C[C@H](C)[C@H](CN(C)Cc1ccc(C(=O)O)cc1)OCCCC[C@@H](C)O2 was read as PGC1a acetyl inh 0.1, miR122 inh 12.7[16.7 µM] and DENV2 CPE 25.2*.
For COc1cc(S(=O)(=O)N2CCN(c3ccccc3F)CC2)ccc1Cl the results were Statin myotox sup 77.7*, PGC1a acetyl inh 3.1, miR122 inh -2.3 and PvdQ inh -11.8.
CCOc1ccc(N2C(=O)CSC23CCCCC3)cc1 was read as Statin myotox sup 95.9*, PGC1a acetyl inh 32.8, miR122 inh 2.3 and PvdQ inh -9.2.
For COc1ccc(CN2CCn3ncc(C(=O)Nc4cccc(C)c4)c3C2=O)cc1 the results were Statin myotox sup 124.0*, PGC1a acetyl inh -7.8, miR122 inh 6.4 and PvdQ inh 5.6.
O=C(Nc1ccccc1F)N[C@@H]1CC[C@@H](CCNC(=O)C2CCCC2)O[C@H]1CO was read as Statin myotox sup 5.6, PGC1a acetyl inh -2.8, miR122 inh -3.3[16.7 µM] and DENV2 CPE 39.0*.
O=C(c1cc(F)c(F)cc1Cl)N1CCOCC1 was read as PGC1a acetyl inh 8.0, miR122 inh -3.7 and PvdQ inh -9.2.
CO[C@H]1CN(C)C(=O)c2ccc(NC(=O)Cc3ccccc3)cc2OC[C@@H](C)NC[C@@H]1C was read as Statin myotox sup -1.4, PGC1a acetyl inh 9.8, miR122 inh 2.7[16.7 µM] and DENV2 CPE 0.6.
Screening C[C@@H]1CN([C@H](C)CO)S(=O)(=O)c2ccc(C3=CCCCC3)cc2O[C@H]1CN(C)Cc1ccccc1 returned Statin myotox sup -56.0, PGC1a acetyl inh 42.9* and miR122 inh 6.5[16.7 µM].
`CN(C)CCCN(C(=O)CCOc1ccccc1)c1nc2ccc(F)cc2s1` gave PGC1a acetyl inh 50.5*, PvdQ inh -24.6 and DENV2 CPE inconclusive.
For Cc1noc(C)c1NC(=O)Nc1ccc2c(c1)C(=O)N([C@H](C)CO)C[C@@H](C)[C@@H](CN(C)C(=O)Nc1c(C)noc1C)OCCCC[C@@H](C)O2 the results were PGC1a acetyl inh -13.3, miR122 inh 2.9[16.7 µM] and DENV2 CPE 9.1.
Screening COCC(=O)Nc1ccc2c(c1)C(=O)N(C)C[C@H](OC)[C@H](C)CN(C(=O)CC1CC1)[C@H](C)CO2 returned Statin myotox sup 4.9, PGC1a acetyl inh 12.4, miR122 inh -5.4[16.7 µM] and DENV2 CPE 42.5*.
`C=CCN1C(=O)c2ccccc2Sc2ccc(C(=O)NC(C)C)cc21` gave Statin myotox sup 4.0, PGC1a acetyl inh 2.3, miR122 inh -1.1, PvdQ inh -10.5 and DENV2 CPE 0.0.
Screening COc1ccc(-c2nc(CN3CCC(C(=O)N4CCOCC4)CC3)c(C)o2)c(OC)c1 returned Statin myotox sup -1.3, PGC1a acetyl inh -1.4, miR122 inh -3.5, PvdQ inh -1.6 and DENV2 CPE 43.6*.
For CN(C)CC(=O)N[C@@H]1CC[C@H](CCNC(=O)C2CCCC2)O[C@@H]1CO the results were Statin myotox sup 2.2, PGC1a acetyl inh 12.9, miR122 inh 8.1[16.7 µM] and DENV2 CPE 53.6*.
Cc1ccc(O)c(CNc2cccc3cccnc23)c1 was read as PGC1a acetyl inh -4.7, PvdQ inh -11.3 and DENV2 CPE 0.1.

Source: PubChem BioAssay (Broad Institute)
